Inconclusive results are not listed. Activity calls are given as the source filed them. The call rests on the fitted dose curve; in most records, active means well fitted cell-killing curve with a large enough effect in the repeat runs; inconclusive means weak or mixed curves, or effect the other way; inactive means no such curve, though single readings can be large or run the other way.
test: qHTS assay to identify small molecule antagonists of the retinoid-related orphan receptor gamma (ROR-gamma) signaling pathway - cell viability counter screen (AID 1159520); settings: Tet-on RORgamma CHO cells viability, ATP luminescence, 16 h; series mostly up to 92.4 µM; further: nearly all actives have a fitted effect of over 50% in size
From the text: U.S. Tox21 Program National Center for Advancing Translational Sciences [NCATS] NIH Chemical Genomics Center [NCGC] U.S. Environmental Protection Agency [EPA] National Institutes of Environmental Health Sciences [NIEHS] National Toxicology Program [NTP] U.S. Food and Drug Administration [FDA] Tox21 Assay Overview: Nuclear steroid hormone receptors are involved in many biological processes including inflammatory responses, cell proliferation, and apoptosis. Environmental factors or compounds disrupting these nuclear receptor pathways and gene expression may promote susceptibility to immunotoxicants and autoimmune diseases. One important group of these expression factors are the retinoid-related orphan receptors. To assess compounds that may interfere with the retinoid-related orphan receptor gamma (ROR-gamma) transcription factor, a cell-based luciferase assay was used. The CHO cell-based assay utilizes a TET-inducible ROR expression factor and ROR response element-LUC reporter gene. Reporter gene activity was induced using Doxycycline Hyclate and measured after 16 hr incubation. Tet-on ROR gamma CHO cells were used to screen against the Tox21 10K compound library for cytotoxicity by measuring the viability of the cells based on the quantitation of the ATP.
Tox21 Assay Protocol Summary: Tet-on ROR gamma CHO cells were dispensed at 1,000 cells in 4 uL of culture medium per well into white wall/solid bottom 1536-well plates using a Multidrop Combi (Thermo Scientific, Waltham, MA) dispenser. Following incubation at 37 C and 5% CO2 for 4 hr, 23 nL of compounds dissolved in DMSO, positive controls or DMSO only were transferred by a Pintool station (Kalypsys, San Diego, CA) and after 2 hr incubation at 37 C, one ul of 1 uM (final concentration) of Doxycycline Hyclate was added to all the wells by using a Flying Reagent Dispenser (FRD) (Aurora Discovery, San Diego, CA). After 16 hr incubation at 37 C and 5% CO2, 5 uL of CellTiter-Glo reagent (Promega Corporation, Madison, WI) was added to each assay plate using FRD. After 30 min incubation at room temperature, luminescence was quantified on a ViewLux plate reader (Perkin Elmer, Waltham, MA).

Q: For `CCN(CCC#N)c1ccccc1`, which outcome is on record?
A: The outcome was “inactive”.

Q: With `CC(C)COC(=O)COc1ccc(Cl)cc1Cl` as the compound, how does the outcome read?
A: Its outcome is “inactive”.

Q: With `CC(C)CCO` as the compound, how does the outcome read?
A: The outcome was “inactive”.

Q: For `Nc1ccc(S(=O)(=O)NC(=O)c2ccccc2)cc1`, which outcome is on record?
A: Its outcome is “inactive”.

Q: For `CC(C)COC(=O)CC(C(=O)OCC(C)C)S(=O)(=O)O` (stereo not given), which outcome is on record?
A: Its outcome is “inactive”.

Q: Which outcome does the source give for `CC(C)(C)NCCO` here?
A: Its outcome is “inactive”.

Q: For `CCCO`, which outcome is on record?
A: The outcome was “inactive”.

Q: With `Nc1cc(C(=O)O)ccc1Cl` as the compound, how does the outcome read?
A: Its outcome is “inactive”.

Q: Which outcome does the source give for `CN[C@@H]1[C@H](O)[C@H](NC)[C@H]2O[C@@]3(O)C(=O)C[C@@H](C)O[C@H]3O[C@@H]2[C@H]1O` here?
A: The outcome was “inactive”.

Q: For `O=C(/C=C/c1ccccc1)NCCO`, which outcome is on record?
A: The outcome was “inactive”.

Q: For `O=C(O)c1ccc(OCCN2CCCCC2)cc1`, which outcome is on record?
A: The outcome was “inactive”.

Q: Which outcome does the source give for `COc1ccc(OC)c(NC(=O)CC(C)=O)c1` here?
A: Its outcome is “inactive”.

Q: Which outcome does the source give for `COCC(=O)Nc1c(I)c(C(=O)NCC(O)CO)c(I)c(C(=O)N(C)CC(O)CO)c1I` (stereo not given) here?
A: The outcome was “inactive”.

Q: For `COc1ccc(N=Nc2cc(C)c(N=Nc3ccc(S(=O)(=O)O)cc3)cc2OC)cc1`, which outcome is on record?
A: Its outcome is “inactive”.

Q: For `O=S(=O)(O)c1cc(O)ccc1O`, which outcome is on record?
A: Its outcome is “inactive”.

Q: Which outcome does the source give for `O=C1c2ccccc2-c2ccccc21` here?
A: Its outcome is “inactive”.

Q: For `O=C(O)CCNC(=O)c1ccccc1`, which outcome is on record?
A: Its outcome is “inactive”.

Q: For `CC(C)CCCC(C)CC=O` (stereo not given), which outcome is on record?
A: Its outcome is “inactive”.

Q: For `CCCCC(CC)C(=O)OC(C)C` (stereo not given), which outcome is on record?
A: Its outcome is “inactive”.

Q: For `CCCC(C)CC` (stereo not given), which outcome is on record?
A: The outcome was “inactive”.

Q: With `CC(C)C(=O)Nc1cccc(C(F)(F)F)c1` as the compound, how does the outcome read?
A: Its outcome is “inactive”.

Q: For `O=C(O)c1ccccc1C(=O)Nc1ccc(S(=O)(=O)Nc2nccs2)cc1`, which outcome is on record?
A: The outcome was “inactive”.

Q: With `CC(=O)Nc1ncc([N+](=O)[O-])s1` as the compound, how does the outcome read?
A: Its outcome is “inactive”.

Q: With `CCN(Cc1cccc(S(=O)(=O)O)c1)c1ccccc1` as the compound, how does the outcome read?
A: The outcome was “inactive”.

Q: For `C=CC(C)(O)CC/C=C(\C)CC` (stereo not given), which outcome is on record?
A: The outcome was “inactive”.

Q: For `O=CN1CCOCC1`, which outcome is on record?
A: The outcome was “inactive”.

Q: Which outcome does the source give for `CCCCCC1Nc2cc(C(F)(F)F)c(S(N)(=O)=O)cc2S(=O)(=O)N1` (stereo not given) here?
A: The outcome was “inactive”.

Q: Which outcome does the source give for `CN(C)CCOCCN(C)CCO` here?
A: Its outcome is “inactive”.

Q: With `C1=CCC(c2ccccc2)CC1` (stereo not given) as the compound, how does the outcome read?
A: Its outcome is “inactive”.

Q: With `CCCOCCOCCOCCO` as the compound, how does the outcome read?
A: The outcome was “inactive”.

Q: With `NS(=O)(=O)c1cc2c(cc1Cl)NC(C(Cl)Cl)NS2(=O)=O` (stereo not given) as the compound, how does the outcome read?
A: The outcome was “inactive”.

Q: Which outcome does the source give for `OC[C@@H](O)[C@H](O)[C@@H](O)[C@@H](O)CO` here?
A: Its outcome is “inactive”.

Q: Which outcome does the source give for `Nc1ccc(S(=O)(=O)Nc2ccccn2)cc1` here?
A: The outcome was “inactive”.

Q: Which outcome does the source give for `Cc1ccc2c(c1)c1c3n2CCNC3CCC1` (stereo not given) here?
A: The outcome was “inactive”.

Q: With `CC(=O)N1CCN(c2ccc(O)cc2)CC1` as the compound, how does the outcome read?
A: The outcome was “inactive”.

Q: With `c1ccccc1` as the compound, how does the outcome read?
A: The outcome was “inactive”.

Q: With `C=COCCOCCOC=C` as the compound, how does the outcome read?
A: Its outcome is “inactive”.

Q: For `CCCCCC(=O)OCC`, which outcome is on record?
A: The outcome was “inactive”.

Q: Which outcome does the source give for `C=CCOCC(CO)(COCC=C)COCC=C` here?
A: The outcome was “inactive”.

Q: With `NS(=O)(=O)c1ccccc1OC(F)(F)F` as the compound, how does the outcome read?
A: The outcome was “inactive”.
